Measurements from the supplement of paper PMC10720658.
± gives the standard deviation of the averaged measurements.

The compounds below were run on AEK1 (Tb927.3.2440) (assay: percent reduction in TR-FRET probe signal relative to DMSO control; higher = stronger displacement of ATP-site probe (binding)). Conditions: 1 µM; incubation time 1 h.
Oc1cccc(-c2nc(N3CCOCC3)c3oc4ncccc4c3n2)c1 was tested, and the “percent reduction in TR-FRET probe signal” value (from here on “percent reduction”) was -5.8 ± 6.4%. With N#CC[C@@H](C1CCCC1)n1cc(-c2ncnc3[nH]ccc23)cn1 the “percent reduction” value was 19.4 ± 9.1%. In the case of N[C@@H]1CCCN(c2c(/C=C3\SC(=O)NC3=O)cccc2-c2ccccc2)C1, the “percent reduction” value is reported as -4.54 ± 7.8%. Cc1[nH]c(/C=C2\C(=O)Nc3ccccc32)c(C)c1CCC(=O)O [TSU-68 (SU6668, Orantinib)] was tested, and the “percent reduction” value was 1.55 ± 4%. In the case of Cc1ccc(Nc2nccc(N(C)c3ccc4c(C)n(C)nc4c3)n2)cc1S(N)(=O)=O [Pazopanib], the “percent reduction” value is reported as 7.95 ± 16%. CC[C@@H]1C(=O)N(C)c2cnc(Nc3ccc(C(=O)N[C@H]4CC[C@H](N5CCN(CC6CC6)CC5)CC4)cc3OC)nc2N1C(C)C [Volasertib (BI 6727)] was tested, and the “percent reduction” value was 4.92 ± 1.3%. With Cn1sc(=O)n(Cc2ccccc2)c1=O the “percent reduction” value was -18.6 ± 15%. In the case of Cc1cnc(Nc2ccc(N3CCN(C)CC3)cc2)nc1Nc1cccc(S(=O)(=O)NC(C)(C)C)c1, the “percent reduction” value is reported as 5.49 ± 1.9%. In the case of O=C(Nc1ccccc1C(=O)NC1CCCCNC1=O)c1cc2ccccc2s1 (stereo not given), the “percent reduction” value is reported as -0.533 ± 1.2%. For NC(=O)Nc1sc(-c2ccc(F)cc2)cc1C(N)=O, the “percent reduction” value was 10.6 ± 8.8%. C=CC(=O)Nc1cccc(Oc2nc(Nc3ccc(N4CCN(C)CC4)cc3)ncc2Cl)c1 was tested, and the “percent reduction” value was 1.06 ± 9.5%. With N#C/C(=C(/N)Sc1ccc(N)cc1)c1ccccc1C(F)(F)F the “percent reduction” value was 2.78 ± 13%. In the case of Cc1cc(CS(=O)(=O)c2ccccc2)cc(OCc2ccc(CN3CCC[C@@H]3CO)cc2)c1, the “percent reduction” value is reported as -6.92 ± 5.9%. For Cc1cc(Nc2ncc(Cl)c(Nc3ccccc3S(=O)(=O)C(C)C)n2)c(OC(C)C)cc1C1CCNCC1, the “percent reduction” value was -7.62 ± 8.9%. In the case of N#Cc1ccc2[nH]c(O)c(-c3ccc(CN4CCOCC4)cn3)c2c1, the “percent reduction” value is reported as -12.4 ± 8.1%. In the case of Cc1ccc(C(=O)Nc2ccc(CN3CCN(C)CC3)c(C(F)(F)F)c2)cc1C#Cc1cnc2cccnn12, the “percent reduction” value is reported as 0.933 ± 14%. OCCn1cc(-c2cnc3nnn(Cc4ccc5ncccc5c4)c3n2)cn1 was tested, and the “percent reduction” value was -2.19 ± 3.1%. In the case of Cc1c(Cn2c(C)nc3c(C(=O)O)cc(N4CCOCC4)cc32)cccc1C(F)(F)F, the “percent reduction” value is reported as 1.17 ± 7.4%. COc1cc(Nc2c(C#N)cnc3cc(OCCCN4CCN(C)CC4)c(OC)cc23)c(Cl)cc1Cl [Bosutinib (SKI-606)] was tested, and the “percent reduction” value was 0.893 ± 13%. For Cn1cnc2c(F)c(Nc3ccc(Br)cc3Cl)c(C(=O)NOCCO)cc21 [Selumetinib (AZD6244)], the “percent reduction” value was 11.4 ± 34%. COc1ccc2cc(-c3[nH]c(-c4ccc(S(C)=O)cc4)nc3-c3ccncc3)ccc2c1 (stereo not given) [Tie2 kinase inhibitor] was tested, and the “percent reduction” value was 2.05 ± 9.9%. COCCOc1ccc2c(c1)ncn2-c1ccc2cccc(N3CCC(N)CC3)c2n1 was tested, and the “percent reduction” value was 24.4 ± 7.1%. In the case of CS(=O)(=O)O.N#CC1(c2ccc(NC(=O)c3cccnc3NCc3ccncc3)cc2)CCCC1 [Apatinib], the “percent reduction” value is reported as -2.66 ± 9.6%. In the case of CN(C)CCCn1cc(C2=C(c3c[nH]c4ccccc34)C(=O)NC2=O)c2ccccc21, the “percent reduction” value is reported as 8.74 ± 7.2%. O=C(Nc1cccc(Nc2ncc(Br)c(NCCc3cnc[nH]3)n2)c1)N1CCCC1 was tested, and the “percent reduction” value was 52.9 ± 12%.
